Data on 15 compounds can be found in the supplement of paper PMC11219838.

The subject of test [1] is Caenorhabditis elegans dauer (daf-2(e1370)). Kind of test: proportion of mobile C. elegans dauer larvae relative to DMSO control (fraction of DMSO control); higher = more viable, less nematicidal, active = 0.63 or less; extreme values may be limits of the assay. Particulars: 60 µM; 5 days; temperature: 20 °C. A digest of the protocol: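 Compound was added by pinning to 60 µM final, giving 0.6% v/v DMSO, in 96-well plates containing about 20 C. elegans dauers per well in liquid NGM. These dauers came from synchronized larvae held on MYOB plates with E. coli OP50 for 48 h at 25 °C. Plates were sealed and shaken at 200 rpm at 20 °C for 5 days. Under a dissection microscope, the proportion of mobile worms was scored relative to DMSO wells, and two biological replicates were averaged.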

In another test the test system is Ditylenchus dipsaci. In words: proportion of mobile D. dipsaci (mixed stage) relative to DMSO control (fraction of DMSO control); higher = more viable, less nematicidal, active = 0.86 or less; extreme values may be limits of the assay. Particulars: 60 µM; 5 days; temperature: 20 °C. An outline of the steps: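 The worms, D. dipsaci raised on pea plants in Gamborg B-5 agar, were recovered through a filter funnel into water. Each well of a 96-well plate then held about 20 of them in distilled water plus pinned compound at 60 µM final (0.6% v/v DMSO), and the sealed plates were shaken at 200 rpm at 20 °C for 5 days. Following addition of 2 µL 1 M NaOH, mobile worms were counted by microscopy, and mobility was expressed against DMSO controls as the average of two biological replicates.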

Values without a mark were called inactive.

With `Cc1ccc(C)c(OCc2nc(-c3cccnc3)no2)c1`, the “proportion of mobile C. elegans dauer larvae” value in test [1] was 1. Besides, in the test on Ditylenchus dipsaci, the “proportion of mobile D. dipsaci” value is 1.

As for `c1ccc(OCc2nc(-c3cccs3)no2)cc1`, the “proportion of mobile C. elegans dauer larvae” value in test [1] is 0.0278 (active). The “proportion of mobile D. dipsaci” value in the test on Ditylenchus dipsaci is 1.

In the case of `Cc1cccc(C)c1NC(=O)CSc1nnc(-c2ccncc2)o1`, in the test with Ditylenchus dipsaci, the “proportion of mobile D. dipsaci” value is 1.

For `O=C(CSc1nnc(-c2ccccc2)o1)N1CCc2ccccc21`, in test [1], the “proportion of mobile C. elegans dauer larvae” value is 1. The “proportion of mobile D. dipsaci” value with Ditylenchus dipsaci was 1.

As for `O=C(CSc1nnc(-c2ccc(Br)cc2)o1)Nc1ccc2ccccc2c1`, in the test with Ditylenchus dipsaci, the “proportion of mobile D. dipsaci” value is 1.

For the compound `Cc1cccc(OC(C)c2nc(-c3ccncc3)no2)c1` (centres undefined), in the test with Ditylenchus dipsaci, the “proportion of mobile D. dipsaci” value is 1.

In the case of `Cc1ccc(NC(=O)CSc2nnc(-c3ccco3)o2)cc1Br`, the “proportion of mobile D. dipsaci” value in the test with Ditylenchus dipsaci was 1.

Consider `Ic1ccc(CSc2nnc(-c3ccccc3)o2)cc1`, for which, in test [1], the “proportion of mobile C. elegans dauer larvae” value is 1. The “proportion of mobile D. dipsaci” value in the test on Ditylenchus dipsaci is 1.

In the case of `CC(=O)Nc1cccc(-c2nnc(SCc3ccccc3)o2)c1`, the “proportion of mobile D. dipsaci” value in the test on Ditylenchus dipsaci was 1.

For `Cc1ccc(OCc2nc(-c3ccc(F)cc3)no2)cc1C`, the “proportion of mobile C. elegans dauer larvae” value in test [1] is 1. Besides, the “proportion of mobile D. dipsaci” value with Ditylenchus dipsaci is 1.

With `COc1ccc(-c2noc(-c3ccc(C)cc3)n2)cc1`, in the test on Ditylenchus dipsaci, the “proportion of mobile D. dipsaci” value was 0.932.

On to `COc1ccc(-c2noc(CSc3nc4cc(C)ccc4[nH]3)n2)cc1`, for which the “proportion of mobile C. elegans dauer larvae” value in test [1] was 1. Also, the “proportion of mobile D. dipsaci” value in the test on Ditylenchus dipsaci was 1.

As for `COc1ccc(NC(=O)CSc2nnc(-c3ccc(Br)cc3)o2)cc1`, the “proportion of mobile C. elegans dauer larvae” value in test [1] is 1. Moreover, the “proportion of mobile D. dipsaci” value with Ditylenchus dipsaci was 1.

Take `Cc1cccc(OCc2nc(-c3ccccc3Cl)no2)c1`: the “proportion of mobile C. elegans dauer larvae” value in test [1] is 1. Also, the “proportion of mobile D. dipsaci” value in the test with Ditylenchus dipsaci was 1.

On to `Cc1ccc(-c2noc(COc3cc(C)cc(C)c3)n2)cc1`, for which, in test [1], the “proportion of mobile C. elegans dauer larvae” value is 1. Further, the “proportion of mobile D. dipsaci” value in the test with Ditylenchus dipsaci is 1.
